Measurements: PubChem BioAssay (Tox21)
Calls of active or inactive are those of the source. Calls follow the shape of the full dose curve.

Assay: qHTS assay to identify small molecule agonists of the sonic hedgehog signaling (Shh) pathway (AID 1259368);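 also: NIH/3T3-derived 3T3Gli1-Luc cells carrying a stable Gli1-driven firefly luciferase reporter; nearly all actives have a fitted effect of over 15% in size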
Details: NIH/3T3 Gli1-Luc reporter, luciferase, 24 h, stronger effect = higher value; series mostly up to 92.4 µM; activity change: at the top concentration
Text: National Center for Advancing Translational Sciences [NCATS]
NIH Chemical Genomics Center [NCGC]
U.S. Environmental Protection Agency [EPA]
National Institutes of Environmental Health Sciences [NIEHS]
National Toxicology Program [NTP]
The sonic hedgehog (Shh) pathway is essential for normal embryonic development. Dysregulation of the Shh pathway can cause severe developmental defects in organs. Therefore chemicals that interfere with the pathway are potential developmental toxicants. A cell line designated 3T3Gli1-Luc (DMB/OARSA/CFSAN/FDA, Laurel, MD), a NIH/3T3 derived clone containing stably integrated Gli1-Luc reporter is used to detect chemical interference of the Shh pathway, by changes in the expression of the firefly Luc gene under the control of the Gli1 transcriptional response element. This cell line was used to screen Tox21 libraries for identifying and prioritizing the potential developmental toxicants that interfere Shh pathway.
3T3 Gli1-Luc cells were dispensed at 2,000 per well in 5uL of culture medium into white solid bottom 1536-well plates (Greiner Bio-One, Monroe, NC) using a Multidrop Combi (Thermo Scientific, Waltham, MA) dispenser. The assay plates were incubated at 37 C and 5% CO2 for 4hr, and then 23nL of compounds dissolved in DMSO and positive control were transferred using a Pintool station (Wako, San Diego, CA). The assay plates were incubated at 37C and 5% CO2 for 24hr. For luciferase read, 4uL of Amplite Luciferase reporter gene assay reagent (AAT Bioquest, Inc. Sunnyvale, CA) was added to each well of the assay plates using Flying Reagent Dispenser (FRD, Aurora Discovery, San Diego, CA) and incubated at room temperature for 30min. The luminescence signal was measured using a ViewLux plate reader (Perkin Elmer, Shelton, CT).
% is scaled to controls: 0 for no effect and ±100 for the full control effect.

| Structure (SMILES) | activity change |
| --- | --- |
| CC(CC=O)CC(C)(C)C (stereo not given) | 0.0413% (inactive) |
| CCCCCCCCCCCCSC | 0.182% (inactive) |
| OCCCCCO | 0.306% (inactive) |
| CC[C@H]1OC(=O)[C@H](C)[C@@H](O[C@H]2C[C@@](C)(OC)[C@@H](O)[C@H](C)O2)[C@H](C)[C@@H](O[C@@H]2O[C@H](C)C[C@H](N(C)C)[C@H]2O)[C@](C)(OC)C[C@@H](C)C(=O)[C@H](C)[C@@H](O)[C@]1(C)O | -2.31% (inactive) |
| Cc1ccc(C(=O)Nc2ccc(S(=O)(=O)O)c3cc(S(=O)(=O)O)cc(S(=O)(=O)O)c23)cc1NC(=O)c1cccc(NC(=O)Nc2cccc(C(=O)Nc3cc(C(=O)Nc4ccc(S(=O)(=O)O)c5cc(S(=O)(=O)O)cc(S(=O)(=O)O)c45)ccc3C)c2)c1 | -0.598% [at 42.5 µM] (inactive) |
| CN(C)CCCN(C)CCCN(C)C | 0.369% (inactive) |
| CC12CCC(C(=O)C1=O)C2(C)C (stereo not given) | -0.146% (inactive) |
| O=C(O)CC(C(=O)O)S(=O)(=O)O (stereo not given) | 1.54% (inactive) |
| Cc1ncc([C@@H](CCCCCCc2ccc3c(n2)NCCC3)CC(=O)O)cn1 | -5.11% (inactive) |
| Cc1ncc(COP(=O)(O)O)c(C=O)c1O | -0.0682% [at 42.5 µM] (inactive) |
| O=S(=O)(O)c1cccc2c(S(=O)(=O)O)cccc12 | -2.48% (inactive) |
| CC(=O)c1ccc2ccccc2c1 | 0.344% (inactive) |
| O=[N+]([O-])c1cncn1CCN1CCOCC1 | 0.118% [at 42.5 µM] (inactive) |
| O=S(=O)(O)c1cc(O)c(O)c(S(=O)(=O)O)c1 | -0.114% (inactive) |
| CCCC(=O)O[C@]1(C(=O)CC)CC[C@H]2[C@@H]3CCC4=CC(=O)CC[C@]4(C)[C@H]3[C@@H](O)C[C@@]21C | -1.69% [at 42.5 µM] (inactive) |
| CCN1C=CN(C)C1C (stereo not given) | 0.229% (inactive) |
| COc1ccnc(CS(=O)c2nc3cc(OC(F)F)ccc3[nH]2)c1OC (stereo not given) | 0.927% (inactive) |
| COCCOC[C@H](CC1(C(=O)NC2CCC(C(=O)O)CC2)CCCC1)C(=O)Oc1ccc2c(c1)CCC2 (stereo not given in full) | 0.494% (inactive) |
| CCCCc1ccc2c(n1)[C@@H](c1ccc(OC)cc1C[C@H](C)C(=O)O)[C@H](C(=O)O)[C@H]2c1ccc2c(c1)OCO2 | -0.267% (inactive) |
| CCC(C)(CN(C)C)OC(=O)c1ccccc1 (stereo not given) | -0.129% [at 42.5 µM] (inactive) |

| Structure (SMILES) | activity change |
| --- | --- |
| CCCCCCCCCCCCCCC(=O)O | -1.04% (inactive) |
| O=C(O)CCSCCC(=O)O | -0.593% (inactive) |
| NS(=O)(=O)Cc1noc2ccccc12 | 0.022% [at 42.5 µM] (inactive) |
| CCN[C@@H]1C[C@H](N)[C@@H](OC2OC(CN)=CCC2N)[C@H](O)[C@H]1O[C@H]1OC[C@](C)(O)[C@H](NC)[C@H]1O (stereo not given in full) | 0.0974% [at 0.349 µM] (inactive) |
| C=C[Si](OC(C)=O)(OC(C)=O)OC(C)=O | 1.25% (inactive) |
| CC1=NN(c2cccc(S(=O)(=O)O)c2)C(=O)C1 | -2.21% (inactive) |
| CCCC[N+](C)(CCCC)CCCC | -0.524% (inactive) |
| NC(N)=NCCN1CCCCCCC1 | -0.0353% [at 0.349 µM] (inactive) |
| CO[C@@]1(NC(=O)CSC[C@@H](N)C(=O)O)C(=O)N2C(C(=O)O)=C(CSc3nnnn3C)CS[C@@H]21 | -0.586% [at 42.5 µM] (inactive) |
| CC(CO)(CO)[N+](=O)[O-] | 0.231% (inactive) |
| CC(C)(C)C(=O)c1ccccc1 | 0.0567% (inactive) |
| C=C(C)C(=O)OCC1CCCO1 (stereo not given) | 0.399% (inactive) |
| CC(C)=CCC/C(C)=C/C#N | 0.157% (inactive) |
| Clc1cc(Cl)c(Cl)nc1Cl | 2.41% (inactive) |
| O=C(O)CCCC[P+](c1ccccc1)(c1ccccc1)c1ccccc1 | -0.562% [at 42.5 µM] (inactive) |
| CCCCOCCOC(=O)CCCCCCCCC(=O)OCCOCCCC | -0.0077% (inactive) |
| CC(C)C(=O)OC(=O)C(C)C | -2.46% (inactive) |
| NC(=O)N1c2ccccc2CC(=O)c2ccccc21 | 0.22% [at 42.5 µM] (inactive) |
| O=C1c2ccccc2C(=O)c2cc(O)ccc21 | 4.71% (inactive) |
| CCOc1ccccc1OCC | -0.0409% (inactive) |
